# B2AR ag: agonists of human beta-2 adrenergic receptor inducing internalization. response, % (no concentration beside the values). AID 504454. 0.43% of 340,000 active. Am2.2-beta2AR cells, FAP receptor internalization, flow cytometry;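 active = response above a set limit, near 3 SD of response in nonfluorescent compounds, cut at about 42% in these data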
# Target sequence (P07550 whole entry, looked up): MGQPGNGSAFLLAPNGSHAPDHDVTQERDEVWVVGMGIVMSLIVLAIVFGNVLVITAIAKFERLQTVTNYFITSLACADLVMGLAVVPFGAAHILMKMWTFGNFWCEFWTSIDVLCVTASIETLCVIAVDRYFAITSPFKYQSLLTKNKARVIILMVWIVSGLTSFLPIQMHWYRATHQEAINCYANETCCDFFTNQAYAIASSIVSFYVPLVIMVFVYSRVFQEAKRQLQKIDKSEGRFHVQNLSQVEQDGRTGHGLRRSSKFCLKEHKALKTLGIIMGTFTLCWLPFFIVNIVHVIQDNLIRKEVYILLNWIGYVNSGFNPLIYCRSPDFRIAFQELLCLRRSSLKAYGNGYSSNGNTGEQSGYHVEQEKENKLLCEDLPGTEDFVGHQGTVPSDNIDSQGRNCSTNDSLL
# TIM10 inh: growth inhibitors of TIM10 yeast strain. S. cerevisiae TIM10 strain growth, BacTiter-Glo luminescence, 24 h. inhibition, % at 10 µM. 1.4% of 330,000 active;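 active = inhibition of 40% or more at the single tested concentration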;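 also: wild-type TIM10 isogenic control strain grown at permissive 25 °C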
# PfHsp90 set2: reduces growth (ATP signal) of yeast expressing P. falciparum Hsp90 | S. cerevisiae expressing PfHsp90, BacTiter-Glo ATP, 48 h; yeast lacking PDR1 and PDR3 efflux regulators | 0.32% of 310,000 active | inhibition, % at 9.4 µM;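 active = every replicate shows inhibition above about 80%, whatever the replicate mean, limit read from the data; inconclusive = mean inhibition reaches the set limit but some replicate falls short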
# tim10-1 inh: growth inhibitors of tim10-1 mutant yeast | S. cerevisiae tim10-1 ts strain growth, BacTiter-Glo, 24 h | inhibition, % at 20 µM | 2.2% of 330,000 active | AID 463190;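 active = inhibition of at least 40%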;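 also: mutant grown at 25 °C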
# tim23-1 inh: tim23-1 yeast growth inhibition; S. cerevisiae tim23-1 growth, BacTiter-Glo luminescence, 24 h; inhibition, % at 20 µM; 1.3% of 330,000 active;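 active = growth inhibition of the mutant yeast at or above 50%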;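 also: temperature-sensitive mutant grown at 25 °C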
# tim10-1 confirm: confirmation of tim10-1 mutant yeast growth inhibitors | shares compounds with tim10-1 inh | S. cerevisiae tim10-1 ts strain growth, BacTiter-Glo, 24 h | inhibition, % at 20 µM | 56% of 7,400 active | AID 463213;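 active = inhibition of yeast growth at or above a set limit in either of two repeat tests at 20 µM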;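 also: tim10-1 mutant grown at permissive 25 °C to find synthetic lethal compounds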
# TIM10 conf: confirmation of TIM10 yeast growth inhibitors; AID 463215; shares compounds with TIM10 inh; inhibition, % at 10 µM; 63% of 4,600 active; S. cerevisiae tim10 strain growth, BacTiter-Glo luminescence, 24 h;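 active = inhibition of yeast growth at or above a set limit in either of two replicates at 10 µM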; also: this counterscreen used the strain with wild-type TIM10
# tim23-1 confirm: confirmation of tim23-1 mutant yeast growth inhibitors. shares compounds with tim23-1 inh. S. cerevisiae tim23-1 growth, BacTiter-Glo luminescence, 24 h. inhibition, % at 20 µM. 83% of 4,400 active. AID 463218;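 active = inhibition above about 39% in either of two replicate wells at 20 µM, limit read from the data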;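 also: temperature-sensitive tim23-1 mutant grown at 25 °C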
# Numbers stand for hits; – = inactive; ? = inconclusive; · = no result given; + = active, no number. Hits are enriched below; roughly 3.8% of the tested compounds scored in any of these assays.
SMILES,B2AR ag,TIM10 inh,PfHsp90 set2,tim10-1 inh,tim23-1 inh,TIM10 conf,tim23-1 confirm,others
CC(C)=CCc1c(O)cc2c(c1O)C(=O)CC(c1ccc(O)cc1)O2 (configuration not stated),–,46,–,54,60,57,59,tim10-1 confirm=35
CC(=O)C1CCC2C3CCC4CC(O)CCC4(C)C3CCC12C (configuration not stated),–,–,–,–,56,·,49,
O=c1[nH]c(O)c(/C=C2/C=CC(c3cc(Cl)ccc3Cl)=N2)c(=O)[nH]1,–,52,–,–,54,52,59,
COc1ccc([C@@H](O)[C@@H](N)c2ccccc2)cc1,–,–,·,–,–,·,·,
C=CCN1C(=O)/C(=C/c2ccc(Br)s2)C(=O)NC1=S,–,–,?,–,56,·,72,
O=Cc1cn(Cc2ccc(Br)cc2)c2ccccc12,–,–,–,–,59,·,–,
CS(=O)(=O)c1ccc(C(=O)N2CCC(C(=O)O)(c3ccccc3)CC2)cc1,–,–,–,–,–,·,·,
CN1C(=O)C(=Cc2ccccc2OCc2ccc(Cl)cc2)C(=O)N(C)C1=O,–,–,–,–,67,·,80,
CN1/C(=C\C=C\C2=[N+](C)c3ccc4ccccc4c3C2(C)C)C(C)(C)c2ccccc21,·,74,·,77,85,80,79,tim10-1 confirm=56
O=Cc1cn(Cc2cccc(F)c2)c2ccccc12,–,–,–,–,–,·,·,
CN(C)C(=O)O/N=C(\N)COc1ccc(C(C)(C)C)cc1,–,73,–,–,59,81,54,
CCC(=O)OC1CCC2C3CCC4CC(=O)C=CC4(C)C3CCC12C (configuration not stated),–,·,–,·,·,·,·,
Cc1nc2c(=O)n(C)c(=O)nc-2n(C)n1,64,–,–,42,54,·,63,tim10-1 confirm=–
COc1ccc(-n2c(/C=C/c3cccc(F)c3)nc3ccccc3c2=O)c(OC)c1,–,·,–,·,·,·,·,
N#CC1(c2ccccc2)CCN(C2CC(=O)N(c3cccc(F)c3)C2=O)CC1 (configuration not stated),–,–,–,–,–,·,·,
CC(=O)[C@H]1CC[C@H]2[C@@H]3CC[C@H]4C[C@H](O)CC[C@]4(C)[C@H]3C(=O)C[C@]12C,–,–,–,–,–,·,·,
Cn1cnc(CCN)c1,–,40,–,–,–,–,·,
Cc1c(OC(=O)N(C)C)ccc2c1O/C(=C\c1ccco1)C2=O,–,–,–,–,–,·,·,
O=C1C(=O)c2ccccc2-c2ccccc21,103,92,?,85,77,98,77,tim10-1 confirm=85
CCC(C)(C)n1nnnc1C(c1cccs1)N1CC=C(c2ccc(F)cc2)CC1 (configuration not stated),–,–,–,–,57,·,52,
CC(C)CN1CCN(Cc2ccc(F)cc2Cl)CC1CCO (configuration not stated),–,–,–,–,–,·,·,
COCCO[C@H]1CC[C@@]2(C)C(=CCC3C2CC[C@@]2(C)C3CC[C@]2(C)O)C1 (some centres not stated),–,–,–,–,–,·,·,
COc1cccc(-c2nn(Cc3ccccc3)cc2C(=O)O)c1,–,–,–,–,–,·,·,
CCc1ccc(-c2nn(Cc3ccccc3)cc2C=O)cc1,–,–,–,–,54,·,58,
NCCc1ccccn1,·,–,·,–,–,·,·,
SMILES,B2AR ag,TIM10 inh,PfHsp90 set2,tim10-1 inh,tim23-1 inh,TIM10 conf,tim23-1 confirm,others
CC1CCCCC1NC1CCN(C)CC1 (configuration not stated),–,–,–,–,–,·,·,
NC(N)=N/N=C/c1ccc(N(c2ccccc2)c2ccccc2)cc1,–,–,–,–,71,·,27,
Nc1c2c(nc3sc4c(c13)CCCC4)CCCCC2,–,–,–,–,–,·,·,
Oc1c(Br)c(Br)c(Br)c(Br)c1Br,–,49,–,52,66,44,58,tim10-1 confirm=65
Nc1c2c(nc3sc4c(c13)CCCC4)CCCC2,–,48,–,–,–,38,·,
CCC(=NCc1ccco1)c1c(O)n(C2CCCCC2)c(=O)[nH]c1=O,–,40,–,–,–,–,·,
COP(=S)(OC)SCn1nnc2ccccc2c1=O,–,·,·,·,·,·,·,
CC1=Nc2ccccc2/C1=C/c1c(O)[nH]c(=O)[nH]c1=O,–,–,–,–,–,·,·,
O=c1c2ccccc2nc(/C=C/c2ccccc2F)n1-c1ccccc1O,–,–,–,–,54,·,48,
O=c1cccc2n1CC1CC2CN(c2ncnc3c2cnn3-c2ccc(Cl)cc2)C1 (configuration not stated),–,44,–,–,–,–,·,
CCOC(=O)C(O)(c1ccc(NC(=O)c2ccc(Cl)c(Cl)c2)cc1)C(F)(F)F (configuration not stated),–,–,–,43,57,·,50,tim10-1 confirm=34
Cc1ccc(S(=O)(=O)Oc2ccccc2C=C2C(=O)N(C)C(=O)N(C)C2=O)cc1,–,–,–,–,73,·,75,
COC(=O)C1=C(c2cccc(OC)c2OC)C[C@@H]2CC[C@H]1N2C(=O)N1CCC(C)CC1,–,–,–,–,–,·,·,
C=CCN1C(=O)/C(=C\c2ccc(N3CCOCC3)o2)C(=O)NC1=S,–,–,–,–,–,·,·,
O=c1c2ccccc2nc(/C=C/c2ccccc2O)n1-c1ccccc1O,–,–,–,–,–,·,·,
CC1(C)CCCN1CCC(C(N)=O)(c1ccccc1)c1ccccc1,–,·,–,·,·,·,·,
O=c1[nH]c(O)c(N=Nc2cc([N+](=O)[O-])ccc2O)c(=O)[nH]1,–,·,–,·,·,·,·,
CCCCCCCCn1sccc1=O,–,54,+,–,65,58,–,
CC1(C)C[C@H]2C=C(C=O)[C@]3(C=O)C[C@]3(C)[C@H]2C1,–,50,·,–,–,61,·,
N[C@@H]1CCCC[C@H]1N.O=C(O)C(=O)O.[Pt],·,–,·,–,–,·,·,
CCOC(=O)c1ccc(N2C(=O)CC(N3CCC(C#N)(c4ccccc4)CC3)C2=O)cc1 (configuration not stated),–,42,–,–,–,33,·,
Cc1cc(C=C2C(=O)NC(=S)NC2=O)c(C)n1C1CCCC1,–,46,–,–,55,45,55,
O=Cc1cn(Cc2c(F)cccc2Cl)nc1-c1ccccc1,–,–,–,–,55,·,40,
CCOC(=O)C(O)(c1ccc(N(C)C(=O)COc2ccccc2)cc1)C(F)(F)F (configuration not stated),–,–,–,–,–,·,·,
O=C1NC(=O)C(Nc2ccc(Cl)c(Cl)c2)C(=O)N1,–,·,–,·,·,·,·,
COc1cccc(C2CC3C(=O)C=CC2N3Cc2ccccc2)c1 (configuration not stated),–,–,–,–,55,·,47,

# High-throughput results from PubChem.
